From PubChem BioAssay
This is a sample that favours compounds with a hit; in the whole collection about 5.2% have one here.
A3G deaminase = APOBEC3G (human) deaminase inhibition. 0.28% of 330,000 active. recombinant A3G, ssDNA deamination FAM/TAMRA fluorescence. AID 493012. inhibition, % at 20 µM. Q9HC16;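 active means inhibition of at least 40% at 20 µM, with no more than 30% in the related APOBEC3A deaminase screen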;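 further: plate controls were DMSO wells with A3G for no effect and wells lacking A3G enzyme for full effect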
M18AAP inhibitor = PfM18AAP enzyme inhibition. recombinant PfM18AAP, H-Glu-NHMec fluorogenic cleavage. inhibition, % at 7.35 µM. 1.2% of 290,000 active;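 active means inhibition above the campaign mean inhibition over all tested compounds plus 3 SD, cut at about 28% in these data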;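 further: 0% = plate median of test compound wells and 100% = 2 mM ZnCl2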
CendR NRP1 mod = modulators of CendR peptide binding to human neuropilin-1; O14786; FAM-RPARPAR peptide binding to NRP-1, fluorescence polarization; inhibition, % at 25 µM; 0.85% of 360,000 active; AID 602438;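 active means inhibition or corrected inhibition above about 18%, plus a signal ratio from 0.5 to 1.5, limit read from the data, passing the limit was not always enough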
A3A deaminase = blocks human APOBEC3A ssDNA deamination | recombinant A3A, FAM/TAMRA ssDNA deamination fluorescence | inhibition, % at 20 µM | 0.41% of 330,000 active | AID 493011;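 active means at least 40% inhibition at 20 µM here, with at most 30% in a related deaminase screen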;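 further: plate controls were A3A with DMSO for no effect and wells lacking A3A enzyme for full effect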
Yeast superoxide = lowers age-related superoxide in aged yeast cells. S. cerevisiae aged cells, superoxide DHE fluorescence; active compounds read low. 0.18% of 330,000 active. superoxide response (% of plate mean), % at 10 µM;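 active means superoxide response under a set limit, about three screen SD below normal, cut at about 65% in these data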;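 further: yeast aged for seven days with compound at 30 °C before DHE staining; 100% = average MFI of all compound-treated wells on the plate with controls excluded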
ALR H2O2 inh = human ALR oxidase inhibition via reduced H2O2; P55789; purified ALR, DTT oxidation, H2O2 HRP-luminol luminescence; inhibition, % (concentration not given with the values); 3.8% of 290,000 active; AID 485317;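 active means mean replicate inhibition above about 79%, with every replicate also reaching it, limit read from the data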
Target sequence (P55789 whole entry, looked up): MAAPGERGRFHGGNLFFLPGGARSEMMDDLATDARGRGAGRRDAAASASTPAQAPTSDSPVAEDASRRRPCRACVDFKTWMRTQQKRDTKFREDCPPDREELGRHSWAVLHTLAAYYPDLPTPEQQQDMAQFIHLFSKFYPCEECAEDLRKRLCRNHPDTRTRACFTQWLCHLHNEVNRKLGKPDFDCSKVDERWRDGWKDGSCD
A3G conf = confirmation of human APOBEC3G DNA deaminase inhibitors. shares compounds with A3G deaminase. recombinant A3G ssDNA deaminase, UDG/FAM-TAMRA fluorescence. inhibition, % at 20 µM. 72% of 890 active;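 active means inhibition reaching a set limit in any replicate at 20 µM, the limit being 80% of the first screen's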
UDG A3G counter = E. coli UDG inhibition in APOBEC3G counter-screen; UDG counterscreen, FAM/TAMRA oligo fluorescence; shares compounds with A3G deaminase; inhibition, % at 20 µM; 710 tested, under 10 active;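 active means compounds giving 40% or more inhibition at 20 µM in any one of the three replicates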;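 further: plate controls were DMSO wells with UDG and oligo for no effect and DMSO wells lacking both for full effect; inhibitors lower the FAM signal released by uracil excision and alkaline cleavage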
Target sequence (P12295 whole entry, looked up): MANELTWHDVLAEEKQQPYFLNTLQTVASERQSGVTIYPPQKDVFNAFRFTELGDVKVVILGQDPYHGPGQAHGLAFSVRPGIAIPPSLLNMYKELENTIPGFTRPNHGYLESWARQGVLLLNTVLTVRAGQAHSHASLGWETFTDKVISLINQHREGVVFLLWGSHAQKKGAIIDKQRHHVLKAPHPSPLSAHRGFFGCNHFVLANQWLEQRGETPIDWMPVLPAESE
Numbers without * were called inactive; i = inactive; · = no result given.

SMILES | A3G deaminase | M18AAP inhibitor | CendR NRP1 mod | A3A deaminase | Yeast superoxide | ALR H2O2 inh | A3G conf | UDG A3G counter
CNC(=O)c1csc(-c2ccc(Cl)cc2)n1 | -8 | 3 | 9 | -2 | 84 | -40 | · | ·
S=c1[nH]nc(-c2ccccn2)n1/N=C/c1cccc2ccccc12 | 66* | 3 | -11 | -3 | 123 | 96* | 70* | -3
S=c1[nH]nc(C2CCCCC2)n1/N=C/c1ccccc1 | 11 | 12 | 9 | 1 | 101 | -2 | · | ·
Cc1nc(NC(=O)COc2ccccc2)sc1C(=O)Nc1ccccc1 | 2 | 6 | -9 | 3 | 94 | -11 | · | ·
Cc1ccc(C(=O)NC(=S)NNC(=O)c2ccccc2O)cc1 | -3 | 16 | 4 | -2 | 89 | 31 | · | ·
COc1cc(OC)cc(C(=O)c2c(C)c(C#N)c3ccccn23)c1 | -6 | -2 | 7 | 2 | · | · | · | ·
CCN(CC)C(=O)c1ccccc1NC(=O)c1cccc(S(=O)(=O)N(CC)CC)c1 | -5 | 5 | 10 | -1 | 90 | -20 | · | ·
O=C(c1ccc(-c2ccccc2)cc1)c1ccc([N+](=O)[O-])cc1 | -6 | 5 | · | -4 | 86 | -5 | · | ·
O=[N+]([O-])c1ccc2c(c1)nc1n2CCCCC1 | -7 | 5 | 3 | -3 | 104 | -2 | · | ·
CC(C(=O)NC1C=CS(=O)(=O)C1)N1C(=O)/C(=C/c2ccc(Cl)cc2)SC1=S (stereo not given) | -2 | 19 | 13 | -3 | 110 | 1 | · | ·
NNc1cc(C(=O)O)ccc1Cl | 40* | -6 | -10 | -3 | 92 | 2 | 20 | -2
Cc1sc(NC(=O)C2CC(Cl)=CCC2C(=O)O)c(C#N)c1C (stereo not given) | -2 | -1 | 4 | 2 | 117 | 11 | · | ·
CC(C)OC(=O)CCc1nc2ccccc2[nH]c1=O | 1 | -12 | -11 | 4 | 92 | · | · | ·
Cc1ccc(-c2cc(C(=O)Nc3cccnc3)c3ccccc3n2)o1 | 50* | -105 | -33 | 25 | 114 | -14 | 36* | -5
CCOc1cc(/C=C2\CCCc3c2nc2ccccc2c3C(=O)O)ccc1OC | 48* | 20 | 143 | 21 | 85 | -13 | 18 | ·
COc1cccc(C(=O)NCC(=O)N/N=C/c2c(C)[nH]c3ccccc23)c1 | 44* | 5 | 11 | 5 | 121 | 3 | 0 | ·
O=C(CSc1nnc2ccccn12)Nc1ccccc1[N+](=O)[O-] | · | · | 8 | · | · | · | · | ·
COc1ccc(C#Cc2ccc3c(=O)c4ccccc4n(C)c3c2)cc1 | -14 | -2 | · | -3 | 106 | 0 | · | ·
Cc1n[nH]c(=S)n1Cc1ccccc1 | -1 | 6 | -8 | -6 | 85 | 35 | · | ·
COCCN(C(=O)COC(=O)Cc1ccc(Cl)cc1Cl)c1c(N)n(Cc2ccccc2)c(=O)[nH]c1=O | 43* | · | 3 | 7 | 96 | 4 | -2 | ·
CCCCCCNC(=O)N[C@@H](C(=O)NCCC[C@H]1CN2C(=NC[C@@H]2Cc2ccccc2)N1CCc1cccc(OC)c1)C(C)C | 54* | · | · | 10 | 90 | -24 | 32* | ·
Cc1noc(C)c1S(=O)(=O)N1CCCC(C(=O)NCc2ccccn2)C1 (stereo not given) | 49* | 11 | -2 | 3 | 88 | -2 | 1 | ·
Cc1cc(C)c2c(=O)n(CC(=O)Nc3cccc(F)c3)sc2n1 | 76* | 65* | 2 | 5 | 113 | · | 84* | 1
Nc1ccc2cc3ccccc3cc2c1 | · | · | -69 | · | · | · | · | ·
Cc1cc(C(=O)NP(=O)(N2CCOCC2)N2CCOCC2)c(C)n1-c1ccc(Br)cc1 | -6 | 8 | -5 | -6 | 97 | 1 | · | ·
S=c1[nH]nc(-c2ccco2)n1/N=C/c1ccccc1Cl | 45* | 15 | 12 | -5 | 98 | 3 | 37* | 3
CCCOc1ccc(C(=O)NNC(=S)NC(=O)CC)cc1 | 48* | 0 | -2 | -1 | i | 69 | 6 | -2
CCOc1ccccc1N1CCN(C(=O)c2ccc(Cl)c(S(=O)(=O)N3CCCCC3)c2)CC1 | -5 | · | 0 | -1 | · | · | · | ·
